Screening results (PubChem BioAssay)
An excerpt weighted towards active compounds, which were near 4.3% of everything screened.
ADAM17 inh = ADAM17 inhibition, QFRET primary screen | P78536 | recombinant ADAM17, EDANS/DABCYL FRET peptide cleavage | inhibition, % at 6.95 µM | 370,000 tested, 0.83% active | AID 720648;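 active means inhibition above the mean of compounds lying between control limits plus 3 SD, set per campaign, cut at about 8.5% in these data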
GRIN3A LBD mod = modulators (binders) of human NR3A ligand-binding domain. Tm shift relative to glycine control, % at 25 µM. 340,000 tested, 2.5% active. NR3A LBD differential scanning fluorimetry, Tm shift; 0% = protein alone, 100% = glycine-bound protein. AID 1259313;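 active means melting temperature shift of at least 10% of the positive control shift, at one fixed dose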
FAS TE block = inhibitors of human fatty acid synthase thioesterase domain; recombinant FAS-TE, OMFH fluorogenic substrate, fluorescence endpoint; inhibition, % at 15 µM; AID 602261; P49327; 360,000 tested, 0.67% active;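 active means compounds whose normalised, plate-corrected inhibition of enzyme fluorescence in the single-dose primary screen is 50% or more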
sPLA2-III inh = Blocks human group III sPLA2 activity. Q9NZ20. QFRET BODIPY PC-A2 liposome hydrolysis, fluorescence. inhibition, % at 12.2 µM. 370,000 tested, 0.56% active;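 active means inhibition above mean plus 3 SD of compounds lying within the high and low control bounds, cut at about 19% in these data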
Target sequence (Q9NZ20 whole entry, looked up): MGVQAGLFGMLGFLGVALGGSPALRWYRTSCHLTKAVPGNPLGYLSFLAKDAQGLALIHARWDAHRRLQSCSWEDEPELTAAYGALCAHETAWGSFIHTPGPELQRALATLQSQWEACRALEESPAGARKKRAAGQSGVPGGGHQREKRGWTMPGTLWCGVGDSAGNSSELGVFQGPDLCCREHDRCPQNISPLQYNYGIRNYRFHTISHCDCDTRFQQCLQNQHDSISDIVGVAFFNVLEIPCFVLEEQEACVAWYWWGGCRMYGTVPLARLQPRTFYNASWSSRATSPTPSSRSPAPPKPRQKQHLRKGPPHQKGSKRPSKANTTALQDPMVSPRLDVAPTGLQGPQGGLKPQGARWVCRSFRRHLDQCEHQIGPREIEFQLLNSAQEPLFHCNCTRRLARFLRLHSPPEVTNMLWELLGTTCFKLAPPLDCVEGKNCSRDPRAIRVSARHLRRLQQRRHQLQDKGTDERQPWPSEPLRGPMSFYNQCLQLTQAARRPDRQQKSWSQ
ADAM10 inh = ADAM10 inhibition, QFRET primary screen | recombinant ADAM10, EDANS/DABCYL FRET peptide cleavage, 3 h | O14672 | 370,000 tested, 0.62% active | inhibition, % at 7 µM | AID 720582;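 active means inhibition above a per-campaign cutoff equal to the mean of compounds falling between control-based bounds plus 3 SD, cut at about 20% in these data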
ADAM10 confirm = confirmation of inhibitors of human ADAM10. shares compounds with ADAM10 inh. ADAM10 QFRET peptide cleavage, EDANS fluorescence. inhibition, % at 6.95 µM. 2,100 tested, 1% active. AID 743208;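 active means inhibition above about 20% chosen separately for each screening run, limit read from the data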
ADAM17 ctr = inhibits human ADAM17 in ADAM10 exosite counter-screen; shares compounds with ADAM10 inh; ADAM17 QFRET peptide cleavage, EDANS fluorescence; inhibition, % at 6.95 µM; 2,100 tested, 0.5% active;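 active means mean triplicate inhibition above the solvent-only control wells' mean plus 3 SD, cut at about 12% in these data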
ADAM10 ctr = ADAM10 inhibition, counter-screen for ADAM17 exosite hits; shares compounds with ADAM17 inh; recombinant ADAM10, EDANS/DABCYL FRET peptide cleavage, 3 h; inhibition, % at 6.95 µM; 2,900 tested, 47% active; AID 743256;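 active means mean inhibition over the triplicate runs exceeds the activity threshold set in the earlier primary screen, cut at about 20% in these data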
ADAM17 confirm = confirmation of inhibitors of human ADAM17 | inhibition, % at 6.95 µM | 2,900 tested, 65% active | recombinant ADAM17, EDANS/DABCYL QFRET peptide cleavage | shares compounds with ADAM17 inh;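 active means mean inhibition across replicates above the hit cutoff set in the primary screen, cut at about 8.5% in these data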
Large screens that a line does not name were inactive (follow-up assays come after a bar, where shown).

COC(=O)c1c(NC(NC(=O)C(C)C)C(Cl)(Cl)Cl)sc2c1CCCC2 (configuration not stated)	ADAM17 inh 10, ADAM10 inh 22 | ADAM10 confirm inactive | ADAM17 ctr inactive | ADAM10 ctr 26 | ADAM17 confirm 16
CC(C)(C)NS(=O)(=O)c1ccc(NC(=O)C(Sc2ccccc2)c2ccccc2)cc1 (configuration not stated)	ADAM17 inh 19, GRIN3A LBD mod 23, ADAM10 inh 41 | ADAM10 confirm inactive | ADAM17 ctr inactive | ADAM10 ctr 44 | ADAM17 confirm 22
COc1ccc(-c2coc3cc(OC)cc(O)c3c2=O)cc1	none
C=C(C)COc1ccc(-c2n[nH]c(C)c2-c2ccc(OC)cc2)c(O)c1	ADAM17 inh 13, GRIN3A LBD mod 12, ADAM10 inh 31 | ADAM10 confirm inactive | ADAM17 ctr inactive | ADAM10 ctr 34 | ADAM17 confirm 17
O=C(O)c1ccc(CSc2nc3ccccc3c(=O)n2-c2ccccc2)cc1	none
CS(=O)(=O)N[C@@H]1C[C@@H]2O[C@H](CO)CC[C@@H]2O[C@@H]1CCc1ccc(-c2ccccc2F)cc1	none (no result: GRIN3A LBD mod, FAS TE block)
O=C(NCCC1=CCCCC1)c1ccc2c(c1)N(Cc1ccccc1)C(=O)CS2	ADAM17 inh 16.9, ADAM10 inh 27.2 | ADAM10 confirm inactive | ADAM17 ctr inactive | ADAM10 ctr 25.8 | ADAM17 confirm 13.3
CN=C1NC(=O)/C(=C\c2cc(C)n(-c3ccccc3F)c2C)S1	none (no result: GRIN3A LBD mod, FAS TE block)
O=C(CSc1nnc(-c2ccco2)n1-c1ccc(Cl)cc1)Nc1ccc(S(=O)(=O)Nc2nccs2)cc1	none (no result: GRIN3A LBD mod, FAS TE block)
O=C(COc1ccc(Br)cc1)N1CCN(c2ccc([N+](=O)[O-])c(N3CCCCC3)c2)CC1	ADAM17 inh 10.9, ADAM10 inh 24.0 | ADAM10 confirm inactive | ADAM17 ctr inactive | ADAM10 ctr 32.1 | ADAM17 confirm 18.0
Cc1ccc(SCCNC(=O)c2ccc(C)c(S(=O)(=O)Nc3cccc(C)c3)c2)cc1	ADAM17 inh 12.0, ADAM10 inh 27.0 | ADAM10 confirm inactive | ADAM17 ctr inactive | ADAM10 ctr 30.4 | ADAM17 confirm 17.2
COc1ccccc1/C(C)=N/Oc1cc(N)cc([N+](=O)[O-])c1	ADAM17 inh 14.9, ADAM10 inh 27.4 | ADAM10 confirm inactive | ADAM17 ctr inactive | ADAM10 ctr inactive | ADAM17 confirm 9.8
CC(C)C(=O)Nc1ccc(C(=O)NNC(=S)NC(=O)c2cccs2)cc1	none
CSc1nc2c(c(=O)[nH]c(=O)n2C)n1C/C=C(\C)Cl	none
C#CCNC(=O)C[C@@H]1C(=O)N(CC=C)/C2=C/CCCCC[C@]21C(=O)OCC	none (no result: GRIN3A LBD mod, FAS TE block)
COC(=O)[C@]12C[C@H](CC(=O)NCc3cccs3)C(=O)N(Cc3ccccc3)C1=C[C@H](C(C)(C)C)O[C@@H]2C	none (no result: GRIN3A LBD mod, FAS TE block)
Cc1cccc(NS(=O)(=O)c2cc(C(=O)NCCC3=CCCCC3)ccc2Cl)c1	ADAM17 inh 8.7, ADAM10 inh 21.1 | ADAM10 confirm inactive | ADAM17 ctr inactive | ADAM10 ctr 21.4 | ADAM17 confirm 11.7
O=C(NNc1nc2ccccc2s1)c1ccc(F)cc1	none
Cc1ccc(N2C(S)=C(C#N)C(=O)NC23CCCCC3)cc1	none
O=[N+]([O-])c1ccc2nc(COCc3nc4ccccc4[nH]3)[nH]c2c1	none (no result: GRIN3A LBD mod, FAS TE block)
COc1ccc(-c2n[nH]c(C)c2-c2cnn(-c3ccccc3)c2)c(O)c1	ADAM17 inh 15, ADAM10 inh 30 | ADAM10 confirm inactive | ADAM17 ctr inactive | ADAM10 ctr 23 | ADAM17 confirm 14
C[C@@H]1ON(C)[C@H]2C[C@H]3c4[nH]c5cccc(-c6cccc(F)c6)c5c4CCN3C(=O)[C@@H]12	none (no result: GRIN3A LBD mod, FAS TE block)
COc1ccc(CCN2C(=O)c3[nH]nc(-c4ccccc4O)c3C2c2cccc(O)c2)cc1OC (configuration not stated)	ADAM17 inh 9.1, ADAM10 inh 29.5 | ADAM10 confirm inactive | ADAM17 ctr inactive | ADAM10 ctr 33.3 | ADAM17 confirm 14.3
O=C(CNc1cccc(Br)c1)Nc1ccc(S(=O)(=O)N2CCCCC2)cc1	ADAM17 inh 16, ADAM10 inh 27 (no result: GRIN3A LBD mod) | ADAM10 confirm inactive | ADAM17 ctr inactive | ADAM10 ctr 32 | ADAM17 confirm 21
CN(CC(=O)Nc1ccccc1Cl)C(=O)COC(=O)c1ccc([N+](=O)[O-])cc1Cl	none
Cc1ccc2oc(=O)c3cnn(CC(=O)NCCN(C)C)c3c2c1	none
CCn1c(Cn2nnc(-c3ccccc3)n2)nnc1SCc1ccc(Cl)c(Cl)c1	ADAM17 inh 9.1, ADAM10 inh 25.5 | ADAM10 confirm inactive | ADAM17 ctr inactive | ADAM10 ctr 31.9 | ADAM17 confirm 18.0
CC(OC(=O)CCCCCN=C1NS(=O)(=O)c2ccccc21)C(=O)Nc1cc(Cl)cc(Cl)c1 (configuration not stated)	ADAM17 inh 15, GRIN3A LBD mod 18, ADAM10 inh 29 | ADAM10 confirm inactive | ADAM17 ctr inactive | ADAM10 ctr inactive | ADAM17 confirm 15
COc1ccc2c(c1)[C@H]1[C@H](CO2)[C@H](c2ccccc2)[C@]2(C)C(=O)Nc3ccc(Br)cc3C(=O)N12	none
Nc1nc(-c2ccccc2)c(N=Nc2ccccc2Cl)s1	ADAM17 inh 16, ADAM10 inh 26 | ADAM10 confirm inactive | ADAM17 ctr inactive | ADAM10 ctr 40 | ADAM17 confirm 25
Clc1ccc(-c2[nH]ncc2N=Nc2ccccc2)cc1	ADAM17 inh 10.3, ADAM10 inh 21.6 | ADAM10 confirm inactive | ADAM17 ctr inactive | ADAM10 ctr inactive | ADAM17 confirm 10.4
Cc1cc(C(=O)COC(=O)CC2Sc3ccccc3NC2=O)c(C)n1-c1ccccc1 (configuration not stated)	ADAM17 inh 18, ADAM10 inh 28 | ADAM10 confirm inactive | ADAM17 ctr inactive | ADAM10 ctr 21 | ADAM17 confirm 12
CCc1ccc(OCC(=O)NC(NC(=S)Nc2ccccc2OC)C(Cl)(Cl)Cl)cc1 (configuration not stated)	none
